# Reference: PubChem BioAssay (NCATS)
# Inconclusive results are not listed. Calls of active or inactive are those of the source. Unless noted, the call rests on the fitted dose curve; in most records, active means well fitted curve in the direction sought with a large enough effect; inconclusive means small, poorly fitted or top-dose-only effect, or another doubt; inactive means no such curve, though single readings can be large; an effect the other way counts as inactive or inconclusive.
# Columns and labels:
# [1] = target: Catechol O-methyltransferase (Homo sapiens) (UniProt P21964); assay: Confirmatory Screen for Target Class Profiling of Small Molecule Inhibitors of Methyltransferases (AID 1745852; calls by dose curve; on activity change, negative = inhibition: on the % scale 0 is the no-effect control and ±100 the full control effect); details: MTase-Glo luminescence, SAH detection, recombinant enzyme; measured here: COMT max response; stronger effect = lower value
# [2] = target: Guanidinoacetate N-methyltransferase (Homo sapiens) (UniProt Q14353); assay: as above; details: MTase-Glo luminescence, SAH detection, recombinant enzyme; activity change, negative = inhibition: at 57.3 µM (top of the series) unless noted; series mostly up to 57.3 µM
# [3] = target: Nicotinamide N-methyltransferase (Homo sapiens) (UniProt P40261); assay: as above; details: MTase-Glo luminescence, SAH detection, recombinant enzyme; measured here: NNMT max response; stronger effect = lower value
# [4] = target: Phenylethanolamine N-methyltransferase (Homo sapiens) (UniProt P11086); assay: as above; details: MTase-Glo luminescence, SAH detection, recombinant enzyme; measured here: PNMT max response; stronger effect = lower value
# [5] = Primary qHTS for inhibitors of nuclear receptor binding SET domain protein 2 (NSD2) in an RCH-ACV wild type WT cells (2C) (AID 1645877); details: RCH-ACV (leukaemia line) NSD2 WT (2C) viability, CellTiter-Glo, 72 h; series mostly up to 44.9 µM; further: nearly all actives have a fitted effect of over 70% in size; further: potency means the concentration at half of the fitted maximal effect
# [6] = NCATS anti-infectives library activity on HEK293 viability as a counter-qHTS vs the C. elegans viability qHTS (AID 1745854); details: HEK293 viability counter-screen; series mostly up to 41.8 µM; further: on the % scale 0 is the no-effect control and ±100 the full control effect
# How it was run: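 CellTiter-Glo luminescence, read on a CCD imager, scored viability of HEK293 cells after 24 hr compound exposure at 37C. Library tested in several concentrations, 1:5 steps, up to 41.7 uM; digitonin served as control.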
# [7] = NCATS anti-infectives library activity on the primary C. elegans qHTS viability assay (AID 1745855; calls by dose curve; further: potency means the concentration at half of the fitted maximal effect); details: C. elegans worm area imaging, day 7; series mostly up to 41.8 µM
# How it was run: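 Titration-based screen in worms: eggs hatched overnight in M9, L1 larvae fed TOP10 capsules in S medium with compound, incubated 21 °C for 7 days; fluorescent objects gated by size and intensity at days 0, 3 and 7.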
# Sequence of Phenylethanolamine N-methyltransferase (Homo sapiens) (P11086 whole entry, looked up, the tested form may be a part): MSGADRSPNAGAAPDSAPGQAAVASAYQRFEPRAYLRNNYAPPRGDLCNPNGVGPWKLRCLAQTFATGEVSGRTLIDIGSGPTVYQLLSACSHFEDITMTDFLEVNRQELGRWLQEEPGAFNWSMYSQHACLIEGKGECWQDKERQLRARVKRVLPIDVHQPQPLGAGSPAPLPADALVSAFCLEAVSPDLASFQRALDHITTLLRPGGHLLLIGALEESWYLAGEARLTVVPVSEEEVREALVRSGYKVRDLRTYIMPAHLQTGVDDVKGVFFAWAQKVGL
# Sequence of Nicotinamide N-methyltransferase (Homo sapiens) (P40261 whole entry, looked up): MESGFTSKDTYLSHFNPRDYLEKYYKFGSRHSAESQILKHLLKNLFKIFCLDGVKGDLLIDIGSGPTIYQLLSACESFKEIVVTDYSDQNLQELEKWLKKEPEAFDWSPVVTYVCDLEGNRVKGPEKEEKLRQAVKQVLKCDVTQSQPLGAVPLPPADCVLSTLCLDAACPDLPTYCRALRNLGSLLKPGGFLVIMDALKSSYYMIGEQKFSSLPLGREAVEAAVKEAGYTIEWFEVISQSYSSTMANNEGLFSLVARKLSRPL
# Sequence of Catechol O-methyltransferase (Homo sapiens) (P21964 whole entry, looked up): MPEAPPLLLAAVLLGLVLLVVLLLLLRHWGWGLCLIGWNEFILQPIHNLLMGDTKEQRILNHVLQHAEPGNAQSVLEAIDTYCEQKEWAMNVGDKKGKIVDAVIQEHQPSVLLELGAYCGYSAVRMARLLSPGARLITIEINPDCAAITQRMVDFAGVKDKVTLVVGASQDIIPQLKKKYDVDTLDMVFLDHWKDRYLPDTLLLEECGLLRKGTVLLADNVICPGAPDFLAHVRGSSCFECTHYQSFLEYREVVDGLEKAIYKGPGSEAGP
smiles,measurement,setting,value
C=C(C(=O)O)C1CC(O)C2(C)CCCC(=C)C2C1 (centres undefined),activity,[1],-51%
same,"activity change, negative = inhibition",[2],0%
same,activity,[3],4.87%
same,activity,[4],3.46%
C[C@H](NC(=O)CCc1nc2ccccc2c(=O)[nH]1)c1ccccc1,Potency,[5],inactive
same,Potency,[6],inactive
same,Potency,[7],inactive
CC(C)c1cccc2c(-c3ccccc3)cc(-c3ccc(-c4ccc(C(=O)O)cc4)[nH]3)nc12,activity,[1],-3.32%
same,"activity change, negative = inhibition",[2],-5%
same,activity,[3],-16.3%
same,activity,[4],-5.01%
Cc1cc(C)c(Nc2ccnc(Nc3ccc(C#N)cc3)n2)c(C)c1,Potency,[5],4.09 µM (active)
same,Potency,[7],5.15 µM (active)
CCN(CC)Cc1ccc(C(=O)N(CCc2ccccc2OC)[C@@H]2CCNC2)cc1,Potency,[6],inactive
Cc1ccc(NC(=O)C(=O)NC2CC(C)(C)NC(C)(C)C2)cc1,Potency,[6],inactive
C/C=C/c1ccc2c(c1)[C@@H](C)[C@H](c1ccc(O)cc1)O2,activity,[1],-8.28%
same,"activity change, negative = inhibition",[2],0.447%
same,activity,[3],-59.1%
same,activity,[4],0.8%
Cc1cc(C)cc(C(=O)NOCCCCCC(=O)NO)c1,Potency,[5],0.409 µM (active)
same,Potency,[6],inactive
CCO[C@@H]1OC(=O)C[C@@H]1NC(=O)[C@@H]1CCCN1C(=O)[C@@H](NC(=O)c1ccc(N)c(Cl)c1)C(C)(C)C,Potency,[5],inactive
same,Potency,[6],inactive
N#Cc1cnc2cnc(NCc3cccnc3)cc2c1Nc1ccc(F)c(Cl)c1,activity,[1],-10.6%
same,"activity change, negative = inhibition",[2],-3.05%
same,activity,[3],-57.3%
same,activity,[4],-6.2%
O=C1CSc2ccccc2N1Cc1cccc(C(F)(F)F)c1,activity,[1],-10.1%
same,"activity change, negative = inhibition",[2],-5.12%
same,activity,[3],-46.9%
same,activity,[4],-11.4%
CC1=C(C(=O)OCc2ccccc2)C(c2ccc(-c3ccccc3)cc2)NC(=O)N1CCCCCC(=O)O (centres undefined),activity,[1],-3.43%
same,"activity change, negative = inhibition",[2],0%
same,activity,[3],-35.4%
same,activity,[4],2.18%
COc1cc2c(cc1OC)N1C(=O)C[C@]34C=CCN5CC[C@@H]2[C@@H](CC3)[C@]514,activity,[1],-18.8%
same,Potency,[2],inactive
same,activity,[3],1.78%
same,activity,[4],3.88%
